# Compound activity deposited in PubChem by National Center for Advancing Translational Sciences (NCATS).
# An excerpt weighted towards active compounds, which were near 6% of everything screened.
# D1 potentiator – enhances dopamine response at the human D1 receptor; P21728; HEK293 TREx D1 cells, calcium flux, dopamine EC20 potentiation; potentiation, % at 10 µM; actives 0.036% (n = 360,000); in the data active = potentiation above about 30%
# D3 antag – D3 dopamine receptor (human) antagonism. D3R cells, DiscoveRx beta-arrestin luminescence, antagonist mode; stronger effect = lower value. max response, negative = inhibition, %. actives 2.5% (n = 360,000). P35462; in the data active = max response below about -50%; inconclusive = no clear call, values can overlap the other calls
# Target sequence (P35462 whole entry, looked up): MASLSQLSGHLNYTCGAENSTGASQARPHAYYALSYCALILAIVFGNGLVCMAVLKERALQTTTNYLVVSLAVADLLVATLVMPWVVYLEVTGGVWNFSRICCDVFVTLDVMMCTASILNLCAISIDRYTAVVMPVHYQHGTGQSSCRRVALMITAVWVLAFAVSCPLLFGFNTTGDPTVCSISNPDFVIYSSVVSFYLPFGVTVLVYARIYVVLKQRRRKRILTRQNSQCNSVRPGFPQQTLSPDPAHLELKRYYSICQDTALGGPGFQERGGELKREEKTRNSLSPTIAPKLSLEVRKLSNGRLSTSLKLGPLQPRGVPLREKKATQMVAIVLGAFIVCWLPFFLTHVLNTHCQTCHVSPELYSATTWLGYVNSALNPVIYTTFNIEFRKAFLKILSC
#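 Cells plated overnight at 1500 cells/well, then exposed to library compounds with dopamine controls for 90 minutes at 37 degrees C. DiscoveRx reagent added for 30–60 minutes at room temperature; luminescence read, quantitative HTS format.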
# DRD3 agonist – D3 dopamine receptor (human) agonism; D3R DiscoveRx beta-arrestin cells, luminescence, 90 min; actives 0.58% (n = 410,000); AID 652048; max activation, %; in the data active = max activation above about 30%
#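 Agonist mode: compounds and dopamine controls were applied to plated cells for 90 min at 37 degrees C after an overnight attachment at 1500 cells/well. Luminescent read-out followed 30 - 60 minutes at room temperature with DiscoveRx detection reagent.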
# D1 agonist – human D1 receptor agonism | P21728 | HEK293 T-REx D1 cells, calcium flux, agonist mode | activation, % at 2 µM | actives 1% (n = 360,000) | AID 504660; in the data active = activation above about 30%
#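 Inducible HEK293 T-REx D1 cells, force-coupled to calcium signalling, were plated at 4000 cells/well with tetracycline and held overnight at 30 C. After no-wash calcium dye loading, compound-evoked calcium rise over 180 s flagged agonists.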
# D1 antag – antagonists of human D1 dopamine receptor. actives 3.2% (n = 360,000). activity change, negative = inhibition, % at 10 µM. HEK293 TREx D1 cells, calcium flux, dopamine EC80; stronger effect = lower value; in the data active = activity change below about -30%
#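 Compound effects on dopamine-evoked calcium signalling were measured in tetracycline-induced HEK293 Trex D1 cells. Dopamine at EC80 followed a 180 s compound pre-read, and fluorescence was tracked kinetically for 180 s more.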
# Numbers stand for hits; n = inactive; u = inconclusive; x = not tested or not shown.
SMILES,D1 potentiator,D3 antag,DRD3 agonist,D1 agonist,D1 antag
CC(Oc1ccccc1)C(=O)NC1CCN(Cc2ccccc2)CC1 (centres undefined),n,-59,n,n,n
C=CCC[C@H](Cc1ccc(F)cc1)C(=O)OC[C@H](Cc1c[nH]c2ccccc12)NC(=O)[C@@H](CC=C)CC(=O)N[C@@H](CO)Cc1ccccc1,x,n,n,x,x
O=C(NNC(=O)C1CC(c2cccnc2)=NO1)Nc1ccccc1F (centres undefined),n,n,n,n,n
Cc1ccsc1/C=N/NC(=O)C1CC(=O)N(c2ccccc2)C1 (centres undefined),n,n,n,n,-46.5
COc1cc2c(=O)c(C(=O)c3ccc(C)c(C)c3)cn(Cc3ccccc3F)c2cc1OC,n,x,n,n,n
CSc1ccccc1C(=O)C1CCCN(C(=O)CCN2CCCO2)C1 (centres undefined),n,n,n,n,n
COc1ccc(Nc2nc3ccccc3nc2NS(=O)(=O)c2ccc(Cl)cc2)cc1OC,n,x,n,n,n
COc1ccccc1C(CNC(=O)CNC(=O)c1ccc(Cl)c(Cl)c1)N1CCCC1 (centres undefined),x,u,n,n,-38
O=S(=O)(NCc1nc2cccnc2n1Cc1ccccc1Cl)c1ccc(F)c(Cl)c1,n,x,n,n,n
CCOc1ccc(-c2cc(C(=O)NCc3ccc(OCC)c(OC)c3)[nH]n2)cc1,n,x,n,n,n
COc1ccc(OC)c(CN(CCN2CCOCC2)C(=O)Nc2ccccc2)c1,n,n,n,n,n
O=C(NNC(=O)c1ccccc1C(F)(F)F)c1csc(N2CCOCC2)n1,n,n,n,n,-51
Cc1ccc(/C=C2/Sc3ccc(C(=O)N4CCN(C)CC4)cc3NC2=O)cc1,n,u,n,n,-82
CCOc1ccc(NC(=O)CSc2ncc3c(n2)-c2ccccc2N(C)S3(=O)=O)cc1,n,x,n,n,n
Cc1ccc(NCN2C(=O)C(=O)c3ccccc32)nc1,n,-64,n,n,n
Cc1c(-c2nsc(NC(=O)c3ccc(Cl)cc3)n2)nnn1-c1ccc(C(C)C)cc1,n,x,n,n,n
Cc1ccc(C)c(OCCCCN2CCCCC2)c1,n,-67,n,n,n
CCc1ccc(NC(=O)CSC2=Nc3ccccc3C3=NC(CCC(=O)NCc4cccs4)C(=O)N23)cc1 (centres undefined),n,x,n,n,n
S=C1NCCc2ccccc2C1c1ccccc1Cl (centres undefined),n,-63.9,n,n,n
CCOC(=O)CN1C(=O)C(C)(C)Oc2ccc(C(=O)Nc3ccccc3OC)cc21,n,-95,n,n,n
Cc1ccc(NC(=O)Cn2c(=O)cc(-c3ccccc3)c3c(C)nn(C)c32)c(Cl)c1,n,x,n,n,n
O=C(CSc1ncc2c(n1)-c1cc(Cl)ccc1N(Cc1ccccc1F)S2(=O)=O)Nc1cccc(C(F)(F)F)c1,n,x,n,n,n
COc1ccc(-c2nc(-c3cccc(C)c3)no2)cc1OC,n,n,64.6,n,n
Oc1ccc(NC(=S)Nc2ccccc2)cc1,n,n,n,n,n
CCCOc1ccc(C(=O)NNC(=S)NC(=O)c2ccccc2)cc1,n,n,n,196.5,n
SMILES,D1 potentiator,D3 antag,DRD3 agonist,D1 agonist,D1 antag
CC(=O)C1CCC2C3CC(C)=C4CC(O)CCC4(C)C3CCC12C (centres undefined),x,n,65,x,x
CCN(CC)c1ccc(CN(C(=O)c2cc(=O)c3ccccc3o2)C2CCS(=O)(=O)C2)cc1 (centres undefined),n,x,n,n,n
COc1cccc(OC)c1CN1CCCC(C(=O)c2ccccc2SC)C1 (centres undefined),n,u,n,n,-57
CC1Sc2ccccc2N(CC(=O)N(C(C)C)C(C)C)C1=O (centres undefined),n,-70,n,n,n
O=C(/C=C/c1cccc([N+](=O)[O-])c1)n1cnc2ccccc21,n,-103.9,n,n,n
COc1cccc(/C=N/Nc2nc(Nc3ccccc3)nc(-n3nc(C)cc3C)n2)c1O,n,-140.6,n,n,n
Cc1cc(C(F)F)n2nc(C(=O)Nc3ccccc3F)nc2n1,n,n,n,n,n
COC(=O)c1[nH]c2ccccc2c1NC(=O)CN1CCN(c2cccc(Cl)c2)CC1,n,n,n,n,n
COc1cc(NC(=O)C2Cc3ccccc3N2C(=O)c2ccccc2)cc(OC)c1 (centres undefined),n,x,n,n,n
Cc1ccc(C(c2nnnn2CCC(C)C)N2CCN(C)CC2)cc1 (centres undefined),n,-67,n,n,n
